# Results from a collection of fitness landscapes (doi:10.1126/science.1257360).
# Whole data set: some 140,000 sequences, median “enrichment ratio after two sorts for PhoP signalling” near 0, cut for the highest 2% near 11. Many of the other results were omitted from the sample, so the highest values are more common in it than they were.
# B1: PhoQ; a variant is named by its letters at X, in order, P23837 (parent)
# chain: MKKLLRLFFPLSLRVRFLLATAAVVLVLSLAYGMVALIGYSVSFDKTTFRLLRGESNLFYTLAKWENNKLHVELPENIDKQSPTMTLIYDENGQLLWAQRDVPWLMKMIQPDWLKSNGFHEIEADVNDTSLLLSGDHSIQQQLQEVREDDDDAEMTHSVAVNVYPATSRMPKLTIVVVDTIPVELKSSYMVWSWFIYVLSANLLLVIPLLWVAAWWSLRPIEALAKEVRELEEHNRELLNPATTRELTSLVRNLNRLLKSERERYDKYRTTLTDLTHSLKTPLXXLQXXLRSLRSEKMSVSDAEPVMLEQISRISQQIGYYLHRASMRGGTLLSRELHPVAPLLDNLTSALNKVYQRKGVNISLDISPEISFVGEQNDFVEVMGNVLDNACKYCLEFVEISARQTDEHLYIVVEDDGPGIPLSKREVIFDRGQRVDTLRPGQGVGLAVAREITEQYEGKIVAGESMLGGARMEVIFGRQHSAPKDE
# Variants of: B1
# Assay: enrichment ratio after two sorts for PhoP signalling (ratio (wild type AVST 3.29)); higher = more functional
# Conditions: with PhoP (E. coli)
row,Variant,enrichment ratio
1,CLFS,≤ 0.25
2,WHNW,≤ 0.25
3,WMSA,≤ 0.25
4,HCSR,≤ 0.25
5,TYDS,≤ 0.25
6,MLEL,≤ 0.25
7,MVAV,11.4
8,MVHV,≤ 0.25
9,MVYD,≤ 0.25
10,MVPY,≤ 0.25
11,GVAN,≤ 0.25
12,MVIV,≤ 0.25
13,MVWN,13.3
14,MVYI,≤ 0.25
15,MVNL,≤ 0.25
16,MVYK,17.6
17,MVAN,15.8
18,MVPA,≤ 0.25
19,GDLC,1.96
20,LWEG,≤ 0.25
21,RTKT,≤ 0.25
22,QLML,≤ 0.25
23,KICA,≤ 0.25
24,LLMY,≤ 0.25
25,FMIW,≤ 0.25
26,YMVF,≤ 0.25

row,Variant,enrichment ratio
1,NLLC,≤ 0.25
2,MVTG,≤ 0.25
3,MVMG,1.65
4,MVAG,12.7
5,LDKC,≤ 0.25
6,PPTY,≤ 0.25
7,TESH,32.2
8,NESH,≤ 0.25
9,TEGP,≤ 0.25
10,TEGH,18.1
11,TEES,≤ 0.25
12,HPGH,≤ 0.25
13,VEIH,≤ 0.25
14,HPYH,≤ 0.25
15,QEIH,≤ 0.25
16,TETH,10.3
17,TEYH,20.6
18,TEIH,11.4
19,DYRT,≤ 0.25
20,NIFH,≤ 0.25
21,YEYG,≤ 0.25
22,TSWM,16.2
23,NVTM,≤ 0.25
24,MMWM,≤ 0.25
25,TSAM,13.8
26,KSAM,≤ 0.25

row,Variant,enrichment ratio
1,MMTM,10.9
2,NSAM,≤ 0.25
3,KSWM,≤ 0.25
4,KSGM,≤ 0.25
5,TSTM,25.6
6,MMGM,1.99
7,TSGM,19.2
8,HFPI,≤ 0.25
9,TFKM,≤ 0.25
10,INVC,≤ 0.25
11,KVGI,≤ 0.25
12,GLDQ,≤ 0.25
13,DESQ,≤ 0.25
14,RFAC,≤ 0.25
15,SEGF,12.8
16,KYGF,≤ 0.25
17,STGF,11.4
18,KYMF,≤ 0.25
19,SQGF,0.381
20,STHF,≤ 0.25
21,STMF,11.1
22,SEMF,20.6
23,SRGF,0.392
24,MQAN,2.41
25,VFHF,≤ 0.25
26,QYTY,≤ 0.25

row,Variant,enrichment ratio
1,GGWG,≤ 0.25
2,IALA,≤ 0.25
3,AVFF,≤ 0.25
4,YVCH,0.383
5,GERH,≤ 0.25
6,DKRH,≤ 0.25
7,GALM,12.1
8,SELM,15.6
9,SFLM,4.5
10,GMLM,1.25
11,SNLM,12
12,GTLM,14.5
13,HILM,≤ 0.25
14,SILM,0.906
15,GYLM,≤ 0.25
16,SRLM,8.53
17,LTLM,2.03
18,SLLM,6.84
19,SPGC,≤ 0.25
20,GWTC,≤ 0.25
21,WFGV,≤ 0.25
22,IFGQ,≤ 0.25
23,VSCI,7.51
24,VLVC,≤ 0.25
25,SCAA,5.68
26,PIFW,1.39

row,Variant,enrichment ratio
1,LQRE,≤ 0.25
2,NQHW,≤ 0.25
3,YTLM,9.3
4,GCLM,16.5
5,QCLM,≤ 0.25
6,KQLM,≤ 0.25
7,ITLM,8.61
8,IILM,0.265
9,TTLM,16.5
10,VCLM,4.34
11,SALM,12.7
12,ATLM,21.4
13,YLIN,≤ 0.25
14,MTRF,≤ 0.25
15,FHGK,≤ 0.25
16,PTLY,≤ 0.25
17,EFRH,≤ 0.25
18,APYT,≤ 0.25
19,YSRL,≤ 0.25
20,LVSS,≤ 0.25
21,DSTR,≤ 0.25
22,IRCW,≤ 0.25
23,TYHN,≤ 0.25
24,GEDL,≤ 0.25
25,GNLM,17.5
26,VNLM,22.6

row,Variant,enrichment ratio
1,VFLM,≤ 0.25
2,GIYR,≤ 0.25
3,GFLM,2.69
4,GIPM,≤ 0.25
5,TNLM,2.74
6,MNLM,15.1
7,LNLM,≤ 0.25
8,GILM,15.7
9,MCLM,6.74
10,VYLM,≤ 0.25
11,AYGP,≤ 0.25
12,WTPP,≤ 0.25
13,ECHD,≤ 0.25
14,DMYC,≤ 0.25
15,TAWF,5.36
16,GYWP,≤ 0.25
17,GPLY,≤ 0.25
18,GKLA,≤ 0.25
19,GKVM,≤ 0.25
20,MPLM,≤ 0.25
21,MMLM,≤ 0.25
22,SPLM,≤ 0.25
23,MNPM,≤ 0.25
24,MNCK,≤ 0.25
